Test results: PubChem BioAssay (NCI)
Compounds without any hit were thinned out: in the full panel of roughly 79,000, 15% have a hit. Values without a mark were called inactive. Calls of active or inactive are those of the source. Cut-off read from the data, not from the text of the source: active = growth inhibition above about 70%; inactive = the rest.

Columns and labels:
[1] = NCI Yeast Anticancer Drug Screen. Data for the rad52 strain (AID 147);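 note: 0% = growth of vehicle-treated control cultures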; settings: S. cerevisiae rad52 mutant growth inhibition, stronger effect = higher value
Method in brief: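 Compounds are applied to a genetically defined yeast strain lacking normal DNA damage repair, and inhibition of growth is expressed relative to cultures given vehicle only.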

[2] = NCI Yeast Anticancer Drug Screen. Data for the wt1 strain (AID 149);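 note: 0% = growth of vehicle-treated wt1 cultures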; settings: S. cerevisiae wt1 strain (SPY 50644) growth inhibition, stronger effect = higher value
Method in brief: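 Compounds are added to wt1 yeast cultures. Growth is then measured. Inhibition is expressed relative to vehicle-treated controls.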

[3] = NCI Yeast Anticancer Drug Screen. Data for the rad50EPP+ strain (AID 151);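 note: 0% = growth of vehicle-treated control cultures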; settings: S. cerevisiae rad50 mutant strain, stronger effect = higher value
Method in brief: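 Compounds were applied to the rad50EPP+ yeast strain, which bears a defined DNA repair alteration, and growth inhibition was determined relative to vehicle-treated cultures.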

[4] = NCI Yeast Anticancer Drug Screen. Data for the rad50 strain (AID 155);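 note: 0% = growth of vehicle-only cultures of the same strain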; settings: S. cerevisiae rad50 strain growth inhibition, stronger effect = higher value
Method in brief: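 Inhibition values express reduced yeast growth in compound-treated cultures relative to vehicle-treated controls.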

[5] = NCI Yeast Anticancer Drug Screen. Data for the mec2-1 strain (AID 157); settings: S. cerevisiae mec2-1 strain, stronger effect = higher value
Method in brief: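 Strain: mec2-1 (DNA repair/cell cycle alteration). Compound exposure, then growth measured; inhibition expressed relative to vehicle.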

[6] = NCI Yeast Anticancer Drug Screen. Data for the rad14 strain (AID 159);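 note: 0% = growth of vehicle-treated control cultures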; settings: S. cerevisiae rad14 strain growth inhibition, stronger effect = higher value
Method in brief: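 A mutant yeast strain defective in DNA damage repair is treated with compound; inhibition of its growth is scored against untreated, vehicle-exposed cultures.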

[7] = NCI Yeast Anticancer Drug Screen. Data for the sgs1 mgt1 strain (AID 161);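 note: 0% = growth of cultures given vehicle only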; settings: S. cerevisiae sgs1 mgt1 strain, stronger effect = higher value
Method in brief: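 Genetically altered yeast, compound exposure, growth inhibition relative to vehicle.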

[8] = NCI Yeast Anticancer Drug Screen. Data for the CLN2oe strain (AID 163);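 note: 0% = growth of vehicle-only control cultures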; settings: S. cerevisiae CLN2oe strain, stronger effect = higher value
Method in brief: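 Growth of a genetically modified yeast strain is measured after compound exposure and compared with cultures given vehicle alone.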

[9] = NCI Yeast Anticancer Drug Screen. Data for the cln2 rad14 strain (AID 165);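 note: 0% = growth equal to vehicle treated cultures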; settings: S. cerevisiae cln2 rad14 strain, stronger effect = higher value
Method in brief: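 Compounds are applied to the cln2 rad14 yeast strain, and growth is then compared with that of vehicle-treated cultures to give inhibition.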

[10] = NCI Yeast Anticancer Drug Screen. Data for the bub3 strain (AID 167); settings: S. cerevisiae bub3 mutant strain, stronger effect = higher value
Method in brief: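 Steps: expose the mutant yeast strain to compound; grow alongside vehicle-treated cultures; measure growth; express inhibition against the vehicle cultures.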

[11] = NCI Yeast Anticancer Drug Screen. Data for the wt2 strain (AID 169);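 note: 0% = growth of vehicle-treated yeast cultures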; settings: S. cerevisiae wt2 strain growth inhibition, stronger effect = higher value
Method in brief: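 This strain belongs to a panel of yeast strains with defined genetic alterations in DNA damage repair or cell cycle control. Compounds are applied, and growth inhibition is measured against vehicle-treated cultures.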

[12] = NCI Yeast Anticancer Drug Screen. Data for the mlh1 strain (AID 171);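 note: 0% = growth of vehicle-treated control cultures of the same strain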; settings: S. cerevisiae mlh1 strain growth inhibition, stronger effect = higher value
Method in brief: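 Growth of the mutant yeast strain after compound exposure, expressed as inhibition relative to vehicle-only controls.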

[13] = NCI Yeast Anticancer Drug Screen. Data for the sgs1 strain (AID 173);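 note: 0% = growth of vehicle-only control cultures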; settings: S. cerevisiae sgs1 mutant, stronger effect = higher value
Method in brief: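 Growth of a yeast strain bearing a defined genetic alteration is measured after compound treatment. Inhibition is expressed relative to vehicle-only controls.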

[14] = NCI Yeast Anticancer Drug Screen. Data for the mlh1 rad18 strain (AID 175); settings: S. cerevisiae mlh1 rad18 strain growth inhibition, stronger effect = higher value
Method in brief: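 Read-out is yeast growth inhibition, calculated against vehicle-only controls. The compound was applied to a strain engineered with DNA damage repair alterations.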

[15] = NCI Yeast Anticancer Drug Screen. Data for the rad18 strain (AID 177); settings: S. cerevisiae rad18 mutant growth inhibition, stronger effect = higher value
Method in brief: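 Growth of the mutant yeast strain after compound exposure, normalised to vehicle-only cultures.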

[16] = at 5.0 µM (retest, dose inferred, filed as 0.5)
[17] = at 50.0 µM (retest, dose inferred, filed as 5.0)

With `N#CC(=C1C=CC(=NO)C=C1)c1ccccc1` the growth inhibition ([1]; at 1.2 µM) was 6%, the growth inhibition ([1]; at 3.7 µM) was 24% and the growth inhibition ([1]; at 11.0 µM) was 98% (active). For the same molecule, the growth inhibition ([1]; at 33.0 µM) was 99% (active), the growth inhibition ([1]; at 100.0 µM) was 99% (active) and the growth inhibition ([2]; at 1.2 µM) was 3%. The growth inhibition ([2]; at 3.7 µM) was 13%, the growth inhibition ([2]; at 11.0 µM) was 99% (active) and the growth inhibition ([2]; at 33.0 µM) was 99% (active). For the same molecule, the growth inhibition ([2]; at 100.0 µM) was 99% (active), the growth inhibition ([3]; at 1.2 µM) was 24% and the growth inhibition ([3]; at 3.7 µM) was 64%. The growth inhibition ([3]; at 11.0 µM) was 96% (active), the growth inhibition ([3]; at 33.0 µM) was 99% (active) and the growth inhibition ([3]; at 100.0 µM) was 98% (active). It also gave a growth inhibition ([4]; at 1.2 µM) of 4%, a growth inhibition ([4]; at 3.7 µM) of 26% and a growth inhibition [4, 16] of 30%. The growth inhibition ([4]; at 11.0 µM) was 98% (active), the growth inhibition ([4]; at 33.0 µM) was 99% (active) and the growth inhibition [4, 17] was 99% (active). The growth inhibition ([4]; at 50.0 µM) was 99.3% (active), the growth inhibition ([4]; at 100.0 µM) was 99% (active) and the growth inhibition ([5]; at 1.2 µM) was -3%. The growth inhibition ([5]; at 3.7 µM) was 14%, the growth inhibition [5, 16] was 19% and the growth inhibition ([5]; at 11.0 µM) was 99% (active). The growth inhibition ([5]; at 33.0 µM) was 99% (active), the growth inhibition [5, 17] was 99% (active) and the growth inhibition ([5]; at 50.0 µM) was 99.5% (active). The growth inhibition ([5]; at 100.0 µM) was 99% (active), the growth inhibition ([6]; at 1.2 µM) was 5% and the growth inhibition ([6]; at 3.7 µM) was 24%. The growth inhibition ([6]; at 11.0 µM) was 98% (active), the growth inhibition ([6]; at 33.0 µM) was 99% (active) and the growth inhibition ([6]; at 100.0 µM) was 99% (active). The growth inhibition [7, 16] was 35%, the growth inhibition [7, 17] was 99% (active) and the growth inhibition ([7]; at 50.0 µM) was 99.4% (active). For the same molecule, the growth inhibition ([8]; at 1.2 µM) was 2%, the growth inhibition ([8]; at 3.7 µM) was 10% and the growth inhibition ([8]; at 11.0 µM) was 97% (active). The growth inhibition ([8]; at 33.0 µM) was 99% (active), the growth inhibition ([8]; at 100.0 µM) was 99% (active) and the growth inhibition [9, 16] was -1%. The growth inhibition [9, 17] was 99% (active), the growth inhibition ([9]; at 50.0 µM) was 99.2% (active) and the growth inhibition ([10]; at 1.2 µM) was -21%. For the same molecule, the growth inhibition ([10]; at 3.7 µM) was -19%, the growth inhibition [10, 16] was 35% and the growth inhibition ([10]; at 11.0 µM) was 94% (active). The growth inhibition ([10]; at 33.0 µM) was 97% (active), the growth inhibition [10, 17] was 99% (active) and the growth inhibition ([10]; at 50.0 µM) was 99.3% (active). The growth inhibition ([10]; at 100.0 µM) was 99% (active), the growth inhibition ([11]; at 1.2 µM) was 4% and the growth inhibition ([11]; at 3.7 µM) was 41%. For the same molecule, the growth inhibition ([11]; at 11.0 µM) was 99% (active), the growth inhibition ([11]; at 33.0 µM) was 99% (active) and the growth inhibition ([11]; at 100.0 µM) was 99% (active). The growth inhibition ([12]; at 1.2 µM) was 3%, the growth inhibition ([12]; at 3.7 µM) was 15% and the growth inhibition ([12]; at 11.0 µM) was 99% (active). The growth inhibition ([12]; at 33.0 µM) was 99% (active), the growth inhibition ([12]; at 100.0 µM) was 99% (active) and the growth inhibition ([13]; at 1.2 µM) was 9%. The growth inhibition ([13]; at 3.7 µM) was 50%, the growth inhibition ([13]; at 11.0 µM) was 99% (active) and the growth inhibition ([13]; at 33.0 µM) was 99% (active). The growth inhibition ([13]; at 100.0 µM) was 99% (active), the growth inhibition [14, 16] was 64% and the growth inhibition [14, 17] was 99% (active). For the same molecule, the growth inhibition ([14]; at 50.0 µM) was 99.4% (active), the growth inhibition ([15]; at 1.2 µM) was 12% and the growth inhibition ([15]; at 3.7 µM) was 43%. For the same molecule, the growth inhibition ([15]; at 11.0 µM) was 99% (active), the growth inhibition ([15]; at 33.0 µM) was 99% (active) and the growth inhibition ([15]; at 100.0 µM) was 99% (active).

With `N#C/C(=C\c1ccccc1)c1ccccc1F` the growth inhibition ([1]; at 1.2 µM) was -1%, the growth inhibition ([1]; at 3.7 µM) was -3% and the growth inhibition ([1]; at 11.0 µM) was -2%. For the same molecule, the growth inhibition ([1]; at 33.0 µM) was -1%, the growth inhibition ([1]; at 100.0 µM) was 3% and the growth inhibition ([2]; at 1.2 µM) was 1%. For the same molecule, the growth inhibition ([2]; at 3.7 µM) was 1%, the growth inhibition ([2]; at 11.0 µM) was 2% and the growth inhibition ([2]; at 33.0 µM) was 1%. The growth inhibition ([2]; at 100.0 µM) was 1%, the growth inhibition ([3]; at 1.2 µM) was 2% and the growth inhibition ([3]; at 3.7 µM) was 2%. The growth inhibition ([3]; at 11.0 µM) was 9%, the growth inhibition ([3]; at 33.0 µM) was 16% and the growth inhibition ([3]; at 100.0 µM) was 21%. For the same molecule, the growth inhibition ([4]; at 1.2 µM) was -4%, the growth inhibition ([4]; at 3.7 µM) was 3% and the growth inhibition [4, 16] was 6%. The growth inhibition ([4]; at 11.0 µM) was -2%, the growth inhibition ([4]; at 33.0 µM) was 2% and the growth inhibition [4, 17] was 89% (active). It also gave a growth inhibition ([4]; at 50.0 µM) of 44.1%, a growth inhibition ([4]; at 100.0 µM) of 10% and a growth inhibition ([5]; at 1.2 µM) of 2%. For the same molecule, the growth inhibition ([5]; at 3.7 µM) was 0%, the growth inhibition [5, 16] was -11% and the growth inhibition ([5]; at 11.0 µM) was 4%. The growth inhibition ([5]; at 33.0 µM) was -4%, the growth inhibition [5, 17] was 69% and the growth inhibition ([5]; at 50.0 µM) was 41.7%. For the same molecule, the growth inhibition ([5]; at 100.0 µM) was -4%, the growth inhibition ([6]; at 1.2 µM) was -2% and the growth inhibition ([6]; at 3.7 µM) was -1%. The growth inhibition ([6]; at 11.0 µM) was 1%, the growth inhibition ([6]; at 33.0 µM) was 1% and the growth inhibition ([6]; at 100.0 µM) was 5%. For the same molecule, the growth inhibition [7, 16] was -8%, the growth inhibition [7, 17] was 90% (active) and the growth inhibition ([7]; at 50.0 µM) was 45.9%. It also gave a growth inhibition ([8]; at 1.2 µM) of 13%, a growth inhibition ([8]; at 3.7 µM) of 9% and a growth inhibition ([8]; at 11.0 µM) of 11%. It also gave a growth inhibition ([8]; at 33.0 µM) of 14%, a growth inhibition ([8]; at 100.0 µM) of 8% and a growth inhibition [9, 16] of -10%. For the same molecule, the growth inhibition [9, 17] was 17%, the growth inhibition ([9]; at 50.0 µM) was 6.15% and the growth inhibition ([10]; at 1.2 µM) was -31%. The growth inhibition ([10]; at 3.7 µM) was -21%, the growth inhibition [10, 16] was -17% and the growth inhibition ([10]; at 11.0 µM) was -6%. For the same molecule, the growth inhibition ([10]; at 33.0 µM) was -10%, the growth inhibition [10, 17] was 88% (active) and the growth inhibition ([10]; at 50.0 µM) was 34.9%. It also gave a growth inhibition ([10]; at 100.0 µM) of -7%, a growth inhibition ([11]; at 1.2 µM) of -3% and a growth inhibition ([11]; at 3.7 µM) of -2%. It also gave a growth inhibition ([11]; at 11.0 µM) of -1%, a growth inhibition ([11]; at 33.0 µM) of -1% and a growth inhibition ([11]; at 100.0 µM) of 4%.
